PubChem BioAssay AID720646 (Broad Institute, 2013)
Hit rate of the full screen: of about 1,000 compounds, about 25 (2%) were called active. A selection follows. Unmarked numbers belong to inactive results.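 How the source made its calls: active means fitted rise in melting shift crosses a set limit at or below the top valid dose tested; inconclusive means flat fit at mid-level activity, or a poor quality fit; inactive means the rest.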

molecular target: Fibroblast growth factor 22 (Homo sapiens) (UniProt Q9HCT0); experiment: FGF22 melting temperature shift by ligands – biophysical, thermal shift, cherry-pick retest, FGF22 synaptogenesis inhibitor project, dose response (AID 720646); settings: recombinant FGF22 thermal shift, SYPRO orange fluorescence; series mostly up to 38 µM; thermal shift activity: at the top concentration
Sequence (Q9HCT0 whole entry, looked up): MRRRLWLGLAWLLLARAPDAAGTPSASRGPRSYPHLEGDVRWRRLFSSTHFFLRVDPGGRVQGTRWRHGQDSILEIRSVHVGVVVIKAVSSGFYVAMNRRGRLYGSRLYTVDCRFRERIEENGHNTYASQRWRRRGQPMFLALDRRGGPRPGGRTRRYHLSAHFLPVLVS

Structure (SMILES)	thermal shift activity
O=C(N/N=C/c1ccc(OCc2ccccc2)cc1)c1ccc(O)cc1	0.406 °C (ΔTm)
CN1C(=O)c2cc(NC(=O)c3cccc(F)c3)ccc2OC[C@@H]2O[C@H](CC(=O)N3CCc4ccccc4C3)CC[C@@H]21	-0.043 °C (ΔTm)
CNC[C@@H]1Oc2ccc(NC(=O)C3CCCCC3)cc2C(=O)N([C@@H](C)CO)C[C@H]1C	0.124 °C (ΔTm)
O=C(c1ccccc1F)N1CC(=O)N2[C@H](C1)[C@H](c1ccc(-c3ccc(F)cc3)cc1)[C@@H]2CO	0.074 °C (ΔTm) [at 42 µM]
CCCCN1CC(N2CCN(Cc3cccc(C)c3)CC2)CS1(=O)=O (stereo unspecified)	0.068 °C (ΔTm)
O=C(Cc1cccnc1)N[C@H]1CC[C@H](CCn2cc(-c3ccccc3F)nn2)O[C@H]1CO	-0.057 °C (ΔTm)
CC(=O)NC[C@@H]1[C@@H](c2ccccc2)[C@@H](CO)N1C(=O)Cc1cccnc1	0.101 °C (ΔTm) [at 42 µM]
O=S(=O)(ON(c1ccccc1)S(=O)(=O)c1ccccc1)c1ccccc1	-0.012 °C (ΔTm)
O=C1C=CCCN1C(=O)/C=C/c1ccc(F)cc1	0.081 °C (ΔTm)
CC(=O)N1c2ccc(S(=O)(=O)N3CCC(C(=O)NCc4ccc(F)cc4)CC3)cc2CC1C (stereo unspecified)	-0.036 °C (ΔTm)
CCCOc1ccc(NC(=O)CC2C(=O)N(C)C(=S)N2Cc2ccc3c(c2)OCO3)cc1 (stereo unspecified)	0.387 °C (ΔTm)
Cc1cccc(S(=O)(=O)N2C[C@@H](O)COC[C@H]3O[C@H](CC(=O)Nc4ccc(-c5ccccc5)cc4)CC[C@@H]32)c1	0.095 °C (ΔTm) [at 42 µM]
Cc1c(CCO)sc[n+]1CC(=O)OC12CC3CC(CC(C3)C1)C2	0.104 °C (ΔTm)
COc1cc(NC(=O)c2ccc3c(c2)OCO3)ccc1NC(=O)c1cccs1	-0.041 °C (ΔTm)
O=C(N[C@@H]1C=C[C@H](CC(=O)N2CCCCC2)O[C@H]1CO)c1cccc(F)c1	0.341 °C (ΔTm)
CS(=O)(=O)c1ccc2nc(NC(=O)c3ccc(Cl)nc3)sc2c1	-0.002 °C (ΔTm)
CC(=O)Nc1ccc(S(=O)(=O)N(CCc2ccccc2)CC(=O)N/N=C/c2ccc(C(=O)O)cc2)cc1	-0.035 °C (ΔTm)
COCCN(C(=O)C(C)C)c1nnc(-c2ccc(C(C)(C)C)cc2)s1	-0.088 °C (ΔTm)
Cc1ccc(NC(=O)Nc2cccnc2)cc1	-0.039 °C (ΔTm)
CN1C(=O)c2cccc3c(N)ccc(c23)C1=O	0.092 °C (ΔTm)
O=C(N/N=C/c1ccc([N+](=O)[O-])cc1)c1c[nH]c2ccccc12	-0.096 °C (ΔTm)
O=C(Nc1ccccc1F)N1[C@H](CO)[C@H]2c3ccccc3NC[C@H]21	0.198 °C (ΔTm) [at 42 µM]
C[C@@H]1CN([C@@H](C)CO)S(=O)(=O)c2ccc(-c3ccncc3)cc2O[C@@H]1CN(C)C(=O)Nc1ccc(F)cc1	0.267 °C (ΔTm)
O=C(NN1C(=O)C2C3C=CC(O3)C2C1=O)c1ccccc1 (stereo unspecified)	0.049 °C (ΔTm)
COc1ccccc1C(=O)NNC(=O)c1ccc(NC(=O)c2ccccc2)cc1	-0.044 °C (ΔTm)
NS(=O)(=O)c1cccc(NC(=O)COC(=O)c2cc([N+](=O)[O-])ccc2N2CCCC2)c1	-0.13 °C (ΔTm)

Structure (SMILES)	thermal shift activity
COc1ccccc1NC(=O)N1[C@H](C#N)[C@H](c2ccccc2)[C@H]1CO	0.093 °C (ΔTm) [at 42 µM]
OC[C@H]1[C@H](c2ccc(-c3cccnc3)cc2)[C@H]2CN(Cc3ccccn3)CCCCN21	-0.103 °C (ΔTm)
O=C(Nc1nnc(-c2ccccc2F)s1)c1ccccc1F	0 °C (ΔTm)
C[C@H]1CN([C@@H](C)CO)C(=O)Cc2cc(NC(=O)Cc3cn(C)c4ccccc34)ccc2O[C@@H]1CN(C)Cc1ccccc1	0.039 °C (ΔTm) [at 42 µM]
CC(C)NC(=O)N(C)C[C@@H]1Oc2c(NC(=O)c3nc4ccccc4s3)cccc2C(=O)N([C@H](C)CO)C[C@H]1C	0.02 °C (ΔTm) [at 42 µM]
O=C(C[C@H]1CC[C@H]2[C@@H](COC[C@H](O)CN2S(=O)(=O)c2cccc(Cl)c2)O1)Nc1ccccc1	0.156 °C (ΔTm) [at 42 µM]
COc1ccc(-c2ccc([C@H]3[C@H]4CN(C(=O)c5ccc6c(c5)OCO6)CCCCN4[C@H]3CO)cc2)cc1	0.291 °C (ΔTm) [at 42 µM]
O=C(N/N=C/c1c[nH]c2ccccc12)c1cc2ccccc2o1	-0.119 °C (ΔTm)
COc1cc([N+](=O)[O-])ccc1NC(=O)CN1CCCC1	-0.034 °C (ΔTm)
COCC(=O)Nc1ccc2c(c1)OC[C@H](C)N(C)C[C@@H](C)[C@@H](OC)CN(C)C2=O	0.077 °C (ΔTm) [at 42 µM]
Cc1ccc(S(=O)(=O)NCCC(=O)Nc2ccc(C)c(Cl)c2)cc1C	0.145 °C (ΔTm)
COc1ccc(-c2cc(=O)oc3cc(OCC(=O)N[C@@H](Cc4c[nH]c5ccccc45)C(=O)O)ccc23)cc1	0.161 °C (ΔTm)
C[C@H]1CN([C@@H](C)CO)S(=O)(=O)c2ccc(C3=CCCC3)cc2O[C@H]1CN(C)C(=O)Nc1ccc2c(c1)OCO2	0.148 °C (ΔTm) [at 42 µM]
O=C(C[C@H]1C[C@@H]2c3cc(NC(=O)Nc4ccc(C(F)(F)F)cc4)ccc3O[C@@H]2[C@@H](CO)O1)NCC1CC1	-0.054 °C (ΔTm) [at 10 µM]
CC(C)(C)N1C(=O)c2c(C(=O)OCc3ccccc3)[nH]c(-c3ccccc3)c2C1=O	0.1 °C (ΔTm)
Cc1ccc(S(=O)(=O)Nc2nc3ccccc3s2)cc1[N+](=O)[O-]	-0.171 °C (ΔTm)
O=C(N/N=C/c1ccc(Cl)c(Cl)c1)c1ccc2nc[nH]c2c1	0.006 °C (ΔTm)
O=C(COc1ccc([N+](=O)[O-])cc1)Nc1cccc(C(=O)Nc2ccccc2C(=O)O)c1	0.358 °C (ΔTm)
O=C(NCCc1c[nH]c2ccccc12)C(=O)NCC1CCCO1 (stereo unspecified)	-0.166 °C (ΔTm)
Cc1ccc(NC(=O)O/N=C/c2cccc([N+](=O)[O-])c2)cc1	-0.042 °C (ΔTm)
Cc1ccc(S(=O)(=O)N(C)C[C@@H]2Oc3cc(C4=CCCC4)ccc3S(=O)(=O)N([C@@H](C)CO)C[C@@H]2C)cc1	0.058 °C (ΔTm) [at 42 µM]
CCn1ccnc1CN(C)C(=O)c1ccc2nc(Cc3ccc(OC)cc3)oc2c1	0.081 °C (ΔTm)
C[C@@H]1CCCCO[C@@H](CN(C)Cc2ccncc2)[C@H](C)CN([C@H](C)CO)C(=O)c2cc(NC(=O)Cc3ccccc3)ccc2O1	0.059 °C (ΔTm)
C[C@@H]1CN([C@H](C)CO)S(=O)(=O)c2ccc(-c3ccncc3)cc2O[C@@H]1CN(C)C(=O)Nc1ccc(C(F)(F)F)cc1	-0.536 °C (ΔTm)
CC(C)NC(=O)N1C[C@@H]2[C@H](c3ccccc31)[C@H](CO)N2C(=O)c1ccccn1	0.17 °C (ΔTm) [at 42 µM]
